# Only some compounds are listed: those with a hit (about 9.3% of all), similar ones and a draw of the others.
# ELG1 repair inh: qHTS screen for small molecules that inhibit ELG1-dependent DNA repair in human embryonic kidney (HEK293T) cells expressing luciferase-tagged ELG1. AID 504467, 2011. 330,000 compounds, 2.3% hits. Potency, µM (doses to about 46.1 µM), for the others: at the top dose activity change, negative = inhibition, actives largely listed as inhibitors. HEK293T ELG1-luciferase reporter, luminescence, 16 h; DNA damage induced by 5-fluorouridine; also: % is scaled to controls: 0 for no effect and ±100 for the full control effect; nearly all actives have a fitted effect of over 55% in size
#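 Quantitative HTS, concentration-response format. 2,000 cells/well co-treated with 5-fluorouridine and compound, 16 hr in 5% CO2 at 37 °C; ONE-Glo luminescence read after 30 min.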
# SMN2 splice up: qHTS Assay for Enhancers of SMN2 Splice Variant Expression. HEK293 SMN2-luciferase splicing reporter, luminescence, 30-36 h. Potency, µM (highest dose often 46.1 µM), for the others: top-dose activity change, positive = activation, actives largely listed as activators. 210,000 compounds, 2.8% hits; also: % of control where 0% means no effect; nearly all actives have a fitted effect of over 55% in size
#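 qHTS luciferase splicing reporter: luminescence rises when SMN2 exon 7 is included in transfected HEK293 cells. Compound exposure lasted 30-36 h at 37C, with 4.5 mM final sodium butyrate as control, followed by a ONE-Glo read.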
# ELG1 genotoxic: qHTS screen for small molecules that induce genotoxicity in human embryonic kidney (HEK293T) cells expressing luciferase-tagged ELG1 | HEK293T ELG1-luciferase reporter, luminescence, 16 h | Potency, µM (top dose mostly 46 µM), for the others: top-dose activity change, positive = activation, usual class: activators | 330,000 compounds, 1.3% hits | AID 504466, 2011; also: % of control where 0% means no effect; nearly all actives have a fitted effect of over 60% in size
#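 Step 1: seed 2,000 HEK293T ELG1-luciferase cells per well. Step 2: add compound or DMSO, incubate 16 hr at 37 °C. Step 3: ONE-Glo, 30 min at room temperature, read luminescence.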
# FLuc counter: qHTS profiling assay for firefly luciferase inhibitor/activator using purifed enzyme and Km concentrations of substrates (counterscreen for miR-21 project) | Potency, µM (series often up to 57.5 µM), without a hit: at the top dose activity change, negative = inhibition, hits mostly inhibitors | Luciferin 4-monooxygenase (Photinus pyralis), P08659 | purified FLuc, Km substrates, luminescence inhibition | 360,000 compounds, 6.9% hits;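 also: plate controls were vehicle for no effect and reference inhibitor for full effect; nearly all actives have a fitted effect of over 55% in size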
# Target sequence (P08659 whole entry, looked up): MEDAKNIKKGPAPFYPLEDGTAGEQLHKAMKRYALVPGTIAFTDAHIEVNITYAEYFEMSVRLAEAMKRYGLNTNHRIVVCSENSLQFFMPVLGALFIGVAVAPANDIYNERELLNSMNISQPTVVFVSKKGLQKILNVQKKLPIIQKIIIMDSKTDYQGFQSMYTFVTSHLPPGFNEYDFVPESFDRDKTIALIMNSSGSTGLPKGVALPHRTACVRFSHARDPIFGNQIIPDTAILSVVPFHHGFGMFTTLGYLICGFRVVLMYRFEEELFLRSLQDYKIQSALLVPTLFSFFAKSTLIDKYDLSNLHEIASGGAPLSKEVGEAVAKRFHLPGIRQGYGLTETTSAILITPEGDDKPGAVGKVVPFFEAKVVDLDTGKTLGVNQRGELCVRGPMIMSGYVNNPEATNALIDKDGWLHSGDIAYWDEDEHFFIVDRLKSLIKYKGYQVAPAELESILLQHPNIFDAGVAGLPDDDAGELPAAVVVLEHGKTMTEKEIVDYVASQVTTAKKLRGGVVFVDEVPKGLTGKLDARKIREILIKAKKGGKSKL
#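 Purified P. pyralis luciferase, 10 nM final, with Km-level 10 uM D-luciferin and 10 uM ATP in 50 mM Tris acetate pH 7.5, 10 mM Mg acetate, 0.01% Tween-20, 0.05% BSA; 6-point qHTS titration about 60 µM downward; luminescence read.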
# NPC1 promoter act: qHTS Assay for NPC1 Promoter Activators; Potency, µM (series often up to 9.22 µM), inactives show top-dose activation, hits mostly activators; Huh7 NPC1 promoter luciferase reporter, 24 h; 320,000 compounds, 2.4% hits; AID 485313, 2010; also: % of control where 0% means no effect; nearly all actives have a fitted effect of over 60% in size
#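 Luminescence from an NPC1 promoter-driven luciferase reporter in stably transfected Huh7 cells was measured after 24 h compound treatment at 37 °C, followed by 10 min ambient incubation with luciferase detection reagent.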
# Rab9 promoter act: qHTS Assay for Rab9 Promoter Activators; Huh7 Rab9 promoter-luciferase reporter, luminescence, 24 h; Potency, µM (top dose mostly 9.22 µM), inactives show at the top dose activation, negative = inhibition, most hits filed as activators; 320,000 compounds, 2.8% hits; AID 485297, 2010; also: % of control where 0% means no effect; nearly all actives have a fitted effect of over 60% in size
#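 Luciferase signal after 10 min detection reagent at ambient indicates Rab9 promoter upregulation; stably transfected Huh7 cells were treated 24 h with compound in DMSO at 37 °C, 5% CO2.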
# Active calls of the source: *; ? = inconclusive; nt = no result shown; [ ] = another dose, or the depositor's remark. Calls follow the shape of the dose curve; as a rule, active = well fitted curve in the direction sought with a large enough effect; inconclusive = small, poorly fitted or top-dose-only effect, or another doubt; inactive = no such curve, though single readings can be large; an effect the other way counts as inactive or inconclusive. Potency is read from the fitted curve at half-maximal effect.
SMILES,ELG1 repair inh,SMN2 splice up,ELG1 genotoxic,FLuc counter,NPC1 promoter act,Rab9 promoter act
O=[N+]([O-])c1ccc(N/N=C/c2ccc[nH]2)cc1,28.3%,-32.1%,11.3%,?,-9.4%,1.9%
COc1ccc(S(=O)(=O)n2cnc3cc(C)c(C)cc32)cc1,13µM*,-28.2%,-1.1%,-2.8%,1.8%,2.6%
CCC(C)[C@H](NC(=O)NCc1cccc(OC)c1)C(=O)OC (stereo partly specified),0.0%,5.1%,2.8%,-0.3%,-0.2%,-2.1%
CCC1(C)CC(=O)c2c(ccc3oc(C(=O)NCc4ccccc4)c(C)c23)O1 (stereo unspecified),nt,22.4µM*,nt,9.53µM*,nt,nt
Cc1ccc(C(=O)/C=C/Nc2ccc3c(c2)OCO3)cc1,?,?,?,0.269µM*,0.708µM*,0.708µM*
Cc1ccc(N(CC(=O)Nc2ccc3c(c2)OCCO3)S(=O)(=O)c2c(C)noc2C)cc1,16.4µM*,-22.2%,-6.9%,-1.1%,1.4%,-1.5%
CCOc1ccc(NC(=O)c2ccc(NC(=O)Cc3n[nH]c(=O)c4ccccc34)cc2)cc1,?,nt,9.2µM*,-17.2%,2.5%,-0.7%
COc1ccc(OCC(=O)Nc2nccs2)cc1,?,nt,?,3.01µM*,0.562µM*,0.447µM*
Cc1oncc1C(=O)Nc1cccc2ccccc12,?,nt,3.9%,-1.2%,5.3%,1.5%
CC(=O)Nc1sc2c(c1-c1nc3ccccc3s1)CN(C(C)C)CC2,?,nt,-9.3%,nt,nt,nt
O=C(NC1CCCCC1)c1ccc(NS(=O)(=O)c2cccc3cccnc23)cc1,-11.3%,-11.9%,-8.0%,-16.6%,-4.4%,0.0%
C[n+]1cccc(/C=C\c2ccc3cccc(O)c3n2)c1,nt,-8.8%[9.22 µM],nt,nt,nt,nt
Cn1ccnc1SCc1cn2cc(Br)ccc2n1,?,?,?,3.79µM*,0.316µM*,0.562µM*
O=C(c1ccco1)N1CCc2ccccc21,?,73.4%,?,?,?,?
COCC(=O)Nc1nc(-c2ccc(-c3ccccc3)cc2)cs1,?,nt,0.2%,?,2.24µM*,0.794µM*
N#Cc1c(C(F)(F)F)cc(=O)n2c1[nH]c1ccccc12,-20.0%,nt,-6.2%,26.9µM*,0.2%,1.9%
N/C(=N\OC(=O)C1CCCCC1)c1ccc(Cl)cc1,?,nt,?,10.7µM*,20.4%,9.1%
Clc1ccccc1Nc1nc(-c2ccncc2)nc2ccccc12,?,nt,-3.3%,-0.1%,-4.2%,-6.1%
Cn1cc(C(=O)N/N=C/c2ccc3c(c2)OCO3)c2ccccc21,6.8%,nt,10.2%,8.49µM*,?,?
CC(C)Cc1ccc(C(C)C(=O)Nc2ccccc2O)cc1 (stereo unspecified),5.8µM*,nt,12.8%,-0.8%,-10.9%,-31.4%
COc1cccc(CNC(=O)C(NS(=O)(=O)c2ccc3c(c2)oc(=O)n3C)C(C)C)c1 (stereo unspecified),nt,-2.3%,nt,2.9%,nt,nt
CC1CCCN(c2nc3ccccc3nc2C(C#N)S(=O)(=O)c2cccs2)C1 (stereo unspecified),?,-36.8%,-16.9%,-1.6%,0.8%,-8.4%
CC(=O)Nc1ccc(N=Cc2c(O)c3ccccc3oc2=O)cc1,-0.2%,nt,0.5%,?,-4.1%,-4.2%
Brc1cccc(OCCCCn2cncn2)c1,-5.1%,nt,-4.4%,0.1%,-3.5%,-0.4%
Cc1ccc(-n2cc(CNC(C)c3cnn(C)c3C)c(-c3ccc(F)cc3)n2)cc1 (stereo unspecified),-5.6%,nt,-6.9%,15.1µM*,-4.0%,-1.5%
SMILES,ELG1 repair inh,SMN2 splice up,ELG1 genotoxic,FLuc counter,NPC1 promoter act,Rab9 promoter act
C=C(Nc1ccc(OC)cc1)C(=O)OC,nt,6.6%,nt,nt,nt,nt
CCOC(=O)C1(CCc2ccccc2)CCN(C2Cc3ccccc3C2)CC1,?,nt,-20.6%,15.1µM*,?,?
Cc1ccc2sc(N(CCN(C)C)C(=O)c3ccc4ccccc4c3)nc2c1C,?,nt,-24.1%,3.1%,-8.6%,-9.5%
COC(=O)C1=C(C)N(Cc2cccnc2)C(=O)/C1=C\c1sccc1C,20.6µM*,nt,0.5%,-7.1%,-7.0%,-1.3%
N#Cc1c(NC(=O)c2ccccc2)sc2c1CCCCC2,?,0.631µM*,?,?,0.794µM*,0.562µM*
CCOC(=O)c1[nH]c2cc(OC)c(OC)cc2c1NC(=O)CCN1CCSCC1,8.0%,nt,1.1%,-3.3%,-5.3%,0.0%
COc1ccc(-c2csc(/C(C#N)=C\c3ccc(OC)c([N+](=O)[O-])c3)n2)cc1,-13.1%,-13.3%,-3.4%,1.7%,-3.2%,-4.7%
COC(=O)c1sc(NC(=O)c2cc(-c3ccccc3)nc3ccccc23)c(C#N)c1C,-1.8%,-91.3%,-3.2%,?,-32.9%,-29.5%
CCOC(=O)c1c(C)n(CC)c2ccc(OC(=O)c3ccc([N+](=O)[O-])cc3)cc12,-3.3%,9.9%,4.6%,4.5%,1.1%,1.0%
COc1ccc(-n2nc(C(=O)NCC(=O)NCCC3=CCCCC3)c3ccccc3c2=O)cc1OC,9.2µM*,nt,-6.4%,-3.4%,-3.5%,1.6%
Cc1ccc(NC(=O)c2cc(C)nn2-c2ccccc2)cc1,3.7%,1.7%,-3.3%,-6.3%,-1.1%,-0.2%
CSCc1ccc(C(=O)NCc2ccccc2)cc1,?,15.9%,2.6%,26.9µM*,8.5%,-3.1%
CSc1ccccc1NC(=O)c1cc(-c2cccnc2)nc2ccc(Br)cc12,23.1µM*,-25.8%,-9.4%,-11.9%,-4.1%,-5.9%
CCOC(=O)CN1C(=O)C(C)(C)Oc2ccc(C(=O)Nc3ccccc3)cc21,13µM*,nt,1.8%,?,11.7%,12.6%
CC1CCN(c2nc3ccccc3nc2N2CCC(C)CC2)CC1,nt,3.9%,nt,2.9%,nt,nt
O=C(Nc1ccccc1)c1ccc2c(c1)OCCO2,?,17.8µM*,?,4.26µM*,0.708µM*,1.58µM*
Cc1noc(C)c1NC(=O)N(C)C[C@H]1Oc2c(NC(=O)NC(C)C)cccc2C(=O)N([C@H](C)CO)C[C@@H]1C,?,nt,2.8%,nt,nt,nt
O=C(Nc1ccc(-c2noc(CCc3ccccc3)n2)cc1)c1cccnc1,23.1µM*,-53.4%,-7.6%,?,0.0%,1.6%
Cc1ccc(/C=C2\SC(=S)N(CC3CCCO3)C2=O)o1 (stereo unspecified),-1.3%,nt,4.4%,21.3µM*,16.7%,?
O=C(Nc1ccc2c(c1)OCO2)c1cccc(Cl)c1,?,15.8µM*,?,9.53µM*,3.16µM*,2.24µM*
COCCNC(=O)c1ccc2c(c1)nc(C)n2-c1cccc(F)c1,?,7.8%,5.0%,0.3%,5.9%,-1.6%
CC(=O)Oc1ccc(C(=O)Nc2ccccc2C(=O)NCC(C)C)cc1,?,?,-0.7%,?,-0.2%,-14.2%
